The whole screen tested about 65,000 compounds, of which about 2,100 (3.2%) showed an effect of 50% or more. The median lay at about -52%. Shown is part of a subset that was picked to be rich in strong results.

The subject of this test is Plasmodium falciparum. Put plainly: Screen against P. falciparum Asexual Blood Stage (ABS), at 5uM. In kind it is functional, Dd2. Particulars: tested at 5 uM.
With `Cc1nc(CNCC(C)c2nc3ccccc3o2)cs1` (stereo not given), the INHIBITION is on record as -109%.
Take `Cc1cccc(CN2CCCCC2c2n[nH]cc2-c2cc(C)no2)c1` (stereo not given): the INHIBITION is on record as 52%.
As for `Cc1csc(CNC(=O)NCC(O)c2ccc(F)cc2)n1` (stereo not given), the INHIBITION is given as -12.9%.
Regarding `CN1CCOC(CNCc2csc(C3CCCC3)n2)C1` (stereo not given), the INHIBITION was -14.3%.
To `CCC[C@@H]1CN(S(=O)(=O)c2ccc(C)c(F)c2)C[C@H]1N(C)C` belongs 39.9%.
Regarding `CC(Cn1cccn1)NC(=O)NCc1ccc(OC2CCCC2)nc1` (stereo not given), the INHIBITION is recorded as -90.4%.
On to `CCN1C[C@H]2[C@@H](C1)N(S(=O)(=O)c1ccccc1)CC[C@H]2OC`, for which the INHIBITION is reported as 62.8%.
With `COCC(=O)N(C)Cc1ccc(F)c(F)c1` the figure was -52.4%; with `CN1CC2(CCN(Cc3cccc(C#N)c3)CC2)CC1=O`, -15.1%.
For `COc1ccccc1-c1ncc(CN2C[C@H](O)[C@@H](N3CCCC3)C2)s1`, the INHIBITION is on record as 16.5%.
In the case of `COc1ccc2c(c1)C(NCCc1c(C)noc1C)CCCO2` (stereo not given), the INHIBITION is 32.9%.
Take `N#Cc1ccc(F)c(CN2CCCC2Cn2cccn2)c1` (stereo not given): the INHIBITION is reported as -15.1%.
Take `Cc1cccc(Cn2cc(Br)c(NS(C)(=O)=O)n2)c1`: the INHIBITION is recorded as -96.25%.
On to `CCN(Cc1cccc(Cl)c1)Cc1ncc(C(C)(C)C)o1`, for which the INHIBITION is -14.1%.
As for `CN(C)c1nccc(N2CCO[C@H]3CN(Cc4nccn4C)C[C@H]32)n1`, the INHIBITION is recorded as -73.7%.
Take `CC1CCN(CC2(O)CCCN(Cc3cccc(F)c3F)C2=O)CC1` (stereo not given): the INHIBITION is listed as -71.6%.
As to `O=C(CCn1cccn1)NCCOc1ncc(Cl)cc1Cl`, the INHIBITION is 18.7%.
Consider `CC(C)N1CC[C@H]2[C@H](C[C@@H](Cn3cccn3)N2c2nccs2)C1`, for which the INHIBITION stood at 66.3%.
With `CC(=O)N1CCN(CCNS(=O)(=O)c2cc(F)cc(F)c2)CC1` the figure was -113%; with `COc1ccc(CNCc2c(C(C)C)nn(C)c2N(C)C)cn1`, -26.4%.
In the case of `NCCn1nc(C2CCN(C(=O)CC3CCCCC3)C2)c2nccnc21` (stereo not given), the INHIBITION is -16.3%.
As for `OC1(CNCCN2CCc3ccccc32)CNCCOC1` (stereo not given), the INHIBITION is recorded as -0.439%.
For `Cc1ccc(S(=O)(=O)N2CC[C@H]3CO[C@H](CN(C)C)[C@H]3C2)cc1`, the INHIBITION is on record as 12.4%.
For `Fc1cccc(N2CCCC3(CN(Cc4cccnc4)CCO3)C2)c1` (stereo not given), the INHIBITION is 66%.
For `CN1C[C@H](c2ccccc2)[C@H]2CN(C(=O)Cc3ccc(O)cc3)CC[C@H]21`, the INHIBITION is 58%.
To `Cc1cnc(CN(Cc2cccc(O)c2)CC2CC2)cn1` belongs -23.7%; to `CN(C)CCCn1ccc(-c2cccc(-c3cncnc3)c2)n1`, 14.5%; to `CN(C)CC(C)(C)CN1CCC(c2ccnc(-c3cccc(O)c3)c2)C1` (stereo not given), 69.5%.
Take `CC(C)CCN1CCc2[nH]nc(C(=O)N3CC=CC3)c2C1`: the INHIBITION is listed as -95.1%.
As for `Cc1cnn(C2CN(Cc3nnc(Cc4ccccc4)o3)C2)c1`, the INHIBITION is given as 51.8%.
For the molecule `COc1ccc(C(C)NCc2c[nH]nc2C)cc1Br` (stereo not given), the INHIBITION was found to be 20.5%.
Take `COc1ccsc1C(=O)NC1CCN(c2cccc(F)c2)CC1`: the INHIBITION was found to be 27.7%.
In the case of `CN(C)C1(CNC(=O)C2CCCN2Cc2ccc(F)cc2)CCOCC1` (stereo not given), the INHIBITION is 68.7%.
With `COc1c(CNC2CCCc3ccccc32)c(C(C)C)nn1C` (stereo not given), the INHIBITION is recorded as 64.8%.
To `CSc1ccc(C(CNC(C)=O)N2CCc3sccc3C2)cc1` (stereo not given) belongs -77.1%; to `CCN1CCN(C)C(=O)C12CCN(Cc1ccsc1)CC2`, -35.5%; to `CCc1cccc(N2CCC(NC(=O)c3ccncc3)CC2)c1`, -62.9%.
In the case of `Cc1cccc(C(C(=O)N(C)Cc2cc(C)no2)N(C)C)c1` (stereo not given), the INHIBITION was 49.9%.
As for `CCN1CC(C)(C)CN(C(=O)CCc2ccccc2)CC1=O`, the INHIBITION came out at -37%.
On to `CNC(=O)c1cnc(C=Cc2cc(OC)c(O)c(OC)c2)s1`, for which the INHIBITION is recorded as -64.8%.
On to `O=C(NCCN1CCCC1)c1cc2c(s1)CCN2C(=O)c1ccccc1`, for which the INHIBITION is given as -40.6%.
With `Cc1ccc([C@]2(O)CC[C@H]3CN(Cc4cccc(F)c4F)C[C@H]32)nc1` the figure was 45.8%; with `CN(C)CCNC(=O)c1cc(-c2cnc(N3CCCC3)nc2)cn1C`, -123%.
To `CCc1ccc(S(=O)(=O)NCC2CCN(c3cnccn3)CC2)s1` belongs -103%.
`COc1ccc(C(=O)NCC(c2cccn2C)N2CCN(C)CC2)cc1` (stereo not given): the INHIBITION is on record as -35%.
With `CCCN1CCC(c2nc3ccc(NCc4cccnc4)cn3n2)CC1` the figure was -28.7%; with `COC[C@H]1CCCN1c1nccc(-c2cnn(-c3ccccc3C)c2)n1`, -32.9%; with `COc1ccccc1-c1ccc(C(=O)N2C[C@@H]3CC[C@H]2CN(C)C3)cc1`, -93.3%.
Regarding `CSc1ccc(-c2nc(CN3C[C@@H](C)NC[C@@H]3C)c(C)o2)cc1`, the INHIBITION is given as -61.5%.
To `CC(C)c1ncc2c(n1)CN(CC(=O)Nc1ccncc1)CC2` belongs -23.6%; to `Cc1cc2c(cc1Cl)C=CC1(CCN(CC(=O)N3CCOCC3)CC1)O2`, 67.6%.
`N#Cc1ccnc(NCc2cc3n(n2)CCCN(C(=O)C2CCC2)C3)c1`: the INHIBITION was -89.1%.
With `Cc1nnc(CN2C[C@@H]3CC[C@H]2CN(C2Cc4ccccc4C2)C3)o1` the figure was 38.4%; with `CCc1cc(N2C[C@H](C3CC3)[C@@H](N)C2)nc(N2CCCC2)n1`, 69.6%; with `CCn1ncc(-c2cc(C(F)(F)F)nc(N3CCC(N)CC3)n2)c1C`, 65.2%.
For the molecule `Cc1noc([C@@H]2C[C@H]3CN(Cc4scnc4C)C[C@H]3O2)n1`, the INHIBITION is reported as -40.7%.
Consider `COc1ccccc1C1(CNCc2cccc(C#N)c2)CCOCC1`, for which the INHIBITION worked out at 66.9%.
With `CC(C)c1nc(CN(C)C2CCN(CCNS(C)(=O)=O)C2)no1` (stereo not given), the INHIBITION stood at -20.9%.
Regarding `O=C(c1occc1CN1C(=O)Cc2ccccc21)N1CCCCCC1`, the INHIBITION is given as 3.14%.
With `CN(Cc1ccsc1)C(=O)c1cc2c([nH]c1=O)CCCC2=O`, the INHIBITION is recorded as -198%.
`CC(=O)N[C@H]1CN(S(=O)(=O)N(C)Cc2ccccc2)C[C@@H]1C1CC1`: the INHIBITION is -59.7%.
Regarding `CCOc1cc(C=Cc2ncc(C(=O)NC)s2)ccc1OC`, the INHIBITION came out at 25.6%.
Turning to `CC(C)CCN1CCc2nc(N3CCOCC3)nc(NC(C)C)c2C1`, the INHIBITION came out at 8.26%.
Turning to `CCC1(CO)CCN(C(=O)c2cc(COc3ccccc3F)[nH]n2)CC1`, the INHIBITION is recorded as -66.6%.
Regarding `CCC[C@@H]1CN(C(=O)c2ccccc2C(C)=O)C[C@H]1N(C)C`, the INHIBITION is -112%.
Take `Cc1cc(NCc2cc3n(n2)CCCN(C(=O)C2CCC2)C3)nc(N)n1`: the INHIBITION is listed as -79.3%.
With `COc1ccc(CN2CCCC(Nc3cccc(F)c3)C2)cc1O` (stereo not given) the figure was 63.3%; with `Cc1n[nH]cc1CNC1CCN(c2cccc(C(F)(F)F)c2)CC1`, 62.8%; with `Cc1nc(O)c2nnn(C[C@H]3CCCN3C(=O)c3ccccc3C)c2n1`, -51%.
With `CC(C)COc1ccccc1C(N)CC(C)C` (stereo not given), the INHIBITION is given as 28.3%.
With `O=C(CO)N1CCC(F)(F)C2(CCN(c3ccccc3)C2)C1` (stereo not given), the INHIBITION is reported as -30.5%.
To `COc1ccccc1CNC(=O)COc1c(C)n(C)ccc1=O` belongs -82.3%; to `COc1cc(C(C)=O)ccc1OCCNCc1ccco1`, 1.68%; to `CCOCCOC(C)C(=O)NCc1cn2cc(Cl)ccc2n1` (stereo not given), -73.4%.
With `Cc1ccc(C(=O)N2CCCC(c3cc(C(F)(F)F)[nH]n3)C2)o1` (stereo not given), the INHIBITION came to -50.8%.
Take `Cc1ccc(C(C(=O)NCCN2CCC(CO)CC2)N(C)C)cc1` (stereo not given): the INHIBITION is on record as -9.75%.
As for `Clc1cccc(N2CCC(NCc3ncc[nH]3)C2)c1` (stereo not given), the INHIBITION stood at 66.6%.
On to `CN1CCCCc2c1nc1c(c2N)CCC1`, for which the INHIBITION amounted to 65.8%.
On to `CCCNc1ncc(-c2cc(C3CC3)nc(N)c2C#N)cn1`, for which the INHIBITION came out at 55.8%.
On to `CNc1nc(CNC(=O)Nc2cccc(CSC)c2)cs1`, for which the INHIBITION turned out to be 28.7%.
To `CCc1nc(C)c(C(=O)N2C[C@@H](C(=O)O)[C@H](C3CC3)C2)s1` belongs -112%; to `c1csc(CN2CCOCC3(CCN(C4CCOCC4)C3)C2)c1` (stereo not given), 50.4%.
Consider `CCN1CCN(C(=O)c2cc(NC(=O)c3ccccc3)n(C)n2)CC1`, for which the INHIBITION is reported as -98%.
Consider `O=C(N1CCOCC1)[C@@]12CCO[C@@H]1CCN(Cc1cccc(F)c1)C2`, for which the INHIBITION is given as -26.7%.
With `c1coc(-c2nc(CN3CCCC(Cn4cncn4)C3)cs2)c1` (stereo not given) the figure was -19.5%; with `O=C(c1cc(Cl)ccc1OC1CCN(C2CCCC2)CC1)N1CCCO1`, 53.5%.
Regarding `COCc1nc(N(C)CCSc2ccccc2)c2cnn(C)c2n1`, the INHIBITION is reported as -14.2%.
For the molecule `Cc1cnn(CC(C)NCc2ccc(OCc3cccnc3)cc2)c1` (stereo not given), the INHIBITION is 36.7%.
With `Cc1ccc(CN2CC[C@@H]3[C@@H](CO[C@H]3CN3CCN(C)CC3)C2)cc1`, the INHIBITION is given as -1.6%.
Regarding `Cc1noc(C)c1CN1Cc2ccnn2CC(C(=O)NCC2CC2)C1` (stereo not given), the INHIBITION is -30.3%.
In the case of `COc1c(CNC2CCCOc3ccc(F)cc32)c(C(C)C)nn1C` (stereo not given), the INHIBITION is 38.8%.
As for `O=C(C1CCCC1)N1CCCC(c2cccc(-n3ccnc3)n2)C1` (stereo not given), the INHIBITION was -46.4%.
As to `CN(Cc1noc(C2CC2)n1)C1CCN(Cc2nnc(C3CC3)o2)C1` (stereo not given), the INHIBITION is given as -122%.
To `NC(=O)Cn1ccc(O)c(Cc2ccc(Cl)cc2Cl)c1=O` belongs -144%; to `CC(C)c1cncnc1-c1cc(F)cc2c1OC(CN)C2` (stereo not given), 29.4%; to `CC(C)c1cc(NC(=O)c2ccncc2)[nH]n1`, -134%.
Regarding `CC(CCc1ccccc1)NC(=O)CNCCCN(C)C` (stereo not given), the INHIBITION came out at -20.5%.
To `Cn1ccnc1CN1CCC(c2ccnc(-c3cccc(O)c3)c2)C1` (stereo not given) belongs 30.7%; to `Cc1cc(F)ccc1S(=O)(=O)N1CCN(C)c2ccncc21`, 22.6%.
Consider `Cn1cc(CN2CCCCC2c2ccc(-c3cccc(F)c3)nc2)cn1` (stereo not given), for which the INHIBITION was 2.27%.

These data come from ChEMBL document CHEMBL4513216, “Probing the Open Global Health Chemical Diversity Library for Multistage-Active Starting Points for Next-Generation Antimalarials” (ACS Infect Dis, 2020).
